Assay results published in paper PMC4336329 (PLoS ONE, 2015).
In all, about 310,000 compounds went through this assay and about 14,000 (4.5%) showed an effect of 50% or more. The effect is printed as a negative number. Shown is part of a subset that was picked to be rich in strong results.

target: human ether-à-go-go-related gene (hERG) potassium channel (human, UniProt Q12809); experiment: primary screen, population patch clamp on CHO cells stably expressing hERG; higher = less effect of the substance
Sequence (Q12809 whole entry, looked up): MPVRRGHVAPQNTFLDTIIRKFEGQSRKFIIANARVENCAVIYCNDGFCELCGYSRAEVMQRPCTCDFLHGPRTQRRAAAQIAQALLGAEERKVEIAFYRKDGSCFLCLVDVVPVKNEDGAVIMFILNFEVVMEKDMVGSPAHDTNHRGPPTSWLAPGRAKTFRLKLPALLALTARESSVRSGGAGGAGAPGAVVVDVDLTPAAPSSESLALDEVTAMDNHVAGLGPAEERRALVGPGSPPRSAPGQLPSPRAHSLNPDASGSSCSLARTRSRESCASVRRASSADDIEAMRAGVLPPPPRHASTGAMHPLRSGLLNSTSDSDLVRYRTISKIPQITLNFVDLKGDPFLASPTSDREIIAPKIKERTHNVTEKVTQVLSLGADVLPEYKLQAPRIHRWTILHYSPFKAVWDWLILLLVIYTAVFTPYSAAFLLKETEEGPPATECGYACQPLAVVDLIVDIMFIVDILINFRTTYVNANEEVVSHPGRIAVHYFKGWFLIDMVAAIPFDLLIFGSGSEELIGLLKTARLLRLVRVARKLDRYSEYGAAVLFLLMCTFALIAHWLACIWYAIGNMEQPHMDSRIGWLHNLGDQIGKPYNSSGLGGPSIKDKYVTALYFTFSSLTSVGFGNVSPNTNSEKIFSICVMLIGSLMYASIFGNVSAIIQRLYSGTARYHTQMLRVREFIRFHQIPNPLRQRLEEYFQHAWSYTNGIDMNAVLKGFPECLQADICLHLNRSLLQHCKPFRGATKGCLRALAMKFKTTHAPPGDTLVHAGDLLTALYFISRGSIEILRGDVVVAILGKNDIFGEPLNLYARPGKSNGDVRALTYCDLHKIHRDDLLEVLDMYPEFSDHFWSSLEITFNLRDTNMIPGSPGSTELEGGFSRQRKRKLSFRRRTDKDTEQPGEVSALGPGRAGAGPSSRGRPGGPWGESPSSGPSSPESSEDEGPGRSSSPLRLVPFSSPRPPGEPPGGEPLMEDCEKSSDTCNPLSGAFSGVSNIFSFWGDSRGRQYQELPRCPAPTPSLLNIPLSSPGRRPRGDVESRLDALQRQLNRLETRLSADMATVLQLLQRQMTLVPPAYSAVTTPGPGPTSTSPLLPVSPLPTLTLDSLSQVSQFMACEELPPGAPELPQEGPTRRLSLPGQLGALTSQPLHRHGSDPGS
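Also: peak tail current of the secondary pulse compared with the same well before compound.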

Compound | hERG current change (%, negative = inhibition) at 10uM [%]
COc1ccc(-n2c(CN3CCC(C(N)=O)CC3)nc3ccc([N+](=O)[O-])cc3c2=O)c(OC)c1 | -3.9
OC(CNc1nc(-c2cccnc2)nc2ccccc12)c1ccccc1 (stereo not drawn) | -36.4
Cc1cccc(NC(=O)C2CCCN(c3ncnc4c3nc3n4CCCCC3)C2)n1 (stereo not drawn) | -54.2
COc1ccc(C2=NCC(=O)N(CC(=O)NCc3ccco3)c3sc4c(c32)CCCC4)cc1 | -35.7
O=C(CN1CCC(n2nnc3cc(F)ccc32)CC1)NNC(=O)c1ccccc1 | -11.9
N#Cc1ccc(CSc2nnc(NC(=O)c3ccc(=O)[nH]c3)s2)cc1 | 3.51
COc1ccc(NC(=O)C2CCCN(c3ncccn3)C2)cc1 (stereo not drawn) | 3.4
Cn1c(=O)[nH]c(=O)c2c1nc(CN1CCOCC1)n2Cc1ccccc1 | -15.7
COc1ccc2c(C)c(CC(=O)N3C[C@H]4C[C@@H](C3)c3cccc(=O)n3C4)c(=O)oc2c1OC | -1.03
CN1CCN(CCCNC(=O)c2ccc3c(Cl)c4c(nc3c2)CCCC4)CC1 | -6.81
Cc1nc2oc3ccc(Cl)cc3c(=O)c2cc1C(=O)O | 19
Cc1ccc(NC(=O)C(C)N2CCOCC2)c(C(=O)c2ccccc2)c1 (stereo not drawn) | -26.9
COc1ccc(C2=NOC(Cn3c(Cc4ccc(Cl)cc4)nc4c3c(=O)n(C)c(=O)n4C)C2)cc1 (stereo not drawn) | -22.1
CN1CCN(S(=O)(=O)c2ccc3c(c2)C(C)(C)C(=O)N3C)CC1 | 14.3
O=C(COc1ccc(-n2cnnn2)cc1)N1CCN(c2ccc(F)cc2)CC1 | -71.5
COc1ccc(-c2nc3ccc(N4CCN(C)CC4)cc3c(=O)[nH]2)cc1 | 8.45
C=CCOc1ccccc1CN1CCN(CCc2ccccc2)C(CCO)C1 (stereo not drawn) | -59.4
COc1ccc(Nc2cc(Nc3ccccc3)ncn2)cc1 | 11.5
O=C(c1[nH]nc2c1CCc1ccccc1-2)N1CCN(Cc2ccc3c(c2)OCO3)CC1 | -26.9
CCC(C)n1c(=S)[nH]c2ccccc2c1=O (stereo not drawn) | -0.621
O=C(Nc1ccc(Cl)cc1)N1CCOCC1 | 13.8
Cc1ccc(-c2cc(C(=O)N/N=C/c3ccc(F)cc3)n[nH]2)o1 | 4.98

Compound | hERG current change (%, negative = inhibition) at 10uM [%]
Cc1cccc(NS(=O)(=O)c2csc(C(N)=O)c2)c1 | 8.92
CN(CC(=O)Nc1ccccc1Br)C(=O)CCC1CCCC1 | 9.57
Cc1cnc(NC(=O)CSc2ccccc2)s1 | 3.88
O=C(O)C1=C[C@H](c2ccc(C(F)(F)F)cc2)C[C@H](OCc2ccc(CO)cc2)O1 | 21.5
Cc1nc(SCC(=O)c2ccc(F)cc2)c([N+](=O)[O-])[nH]1 | 27.3
CCOC(=O)c1c(O)c2ccccc2n(C)c1=O | 27.7
O=C(c1ccc(F)cc1)C1CCN(Cc2cn[nH]c2-c2ccccc2)CC1 | -78.8
C=CCn1c(=O)c2c(nc3n2CC(C)CN3CCc2ccccc2)n(C)c1=O (stereo not drawn) | -72
O=C(c1ccc(-n2cnnn2)cc1)N1CCOCC1 | -1.64
CN(C)S(=O)(=O)c1ccc(C(=O)NCc2nc3ccccc3s2)cc1 | 1.24
CCC(=O)Oc1ccc(C(=O)Nc2ccccc2C(=O)NCC(C)C)cc1 | 15.6
COC(=O)c1ccc(CN2CCCC(C(=O)c3ccccc3OC)C2)cc1 (stereo not drawn) | -43.1
COc1ccc2nc(/C=N/NC(=O)[C@H](C)NC(=O)OC(C)(C)C)ccc2c1 | -7.25
O=C(NCCC(=O)N1CCN(C(=O)c2ccco2)CC1)c1ccc(Br)cc1 | -28.6
O=C(CCc1nc(-c2ccccc2Cl)no1)NC1CCCCC1 | 10.6
CN1CCN(C(CNC(=O)C(=O)Nc2ccc3c(c2)OCO3)c2ccc(F)cc2)CC1 (stereo not drawn) | -44.3
COC(=O)c1ccc(N=C(c2ccccc2)c2c(O)n(C)c(=O)n(C)c2=O)cc1 | 6.79
CCc1cc2c(=O)n(Cc3ccco3)c(SCC(=O)N(C)C3CCS(=O)(=O)C3)nc2s1 (stereo not drawn) | -79.1
CN(C)CCn1c2c(c(SCC(=O)Nc3cccc4ccccc34)nc1=O)CCC2 | -13.6
CCOC(=O)C1(CC2CC2)CCN(C(=O)c2cc(OC)nc3ccccc23)CC1 | -12.9
O=[N+]([O-])c1ccc(CSc2ccc(S(=O)(=O)N3CCCC3)cn2)cc1 | -32.6
Cc1sc2ncn(CC(=O)NCCCN3CC(C)CC(C)C3)c(=O)c2c1S(=O)(=O)N1CC(C)CC(C)C1 (stereo not drawn) | -32.1

Compound | hERG current change (%, negative = inhibition) at 10uM [%]
COc1ccccc1NS(=O)(=O)c1ccc2oc(=S)[nH]c2c1 | 2.14
CCCCN(CCCC)CCCNC(=O)C1CC(c2ccc(C(F)(F)F)cc2)=NO1 (stereo not drawn) | -72.3
O=C(c1ccc2c(c1)OCO2)C1CCCN(Cc2ccc3nsnc3c2)C1 (stereo not drawn) | -71.4
CSc1n[nH]c2nc3c(c(=O)n12)C1(CCCCC1)Cc1ccccc1-3 | -13
CCOc1ccccc1OCC(=O)Nc1ccccc1C(=O)NC1CC1 | 3.61
Cc1ccc(CNC(=O)C2C3C=CC(C3)C2C(=O)O)cc1 (stereo not drawn) | -3.26
O=C(C(Cc1ccccc1)n1cccc1)N1CCCCCC1 (stereo not drawn) | 12.1
Cc1coc2cc3oc(=O)c(CCC(=O)N4CCC(C(=O)O)(c5ccccc5)CC4)c(C)c3cc12 | 0.933
O=C(c1ccc(-c2nc3ccccc3s2)o1)N1CCN(c2ccccc2O)CC1 | 11.6
COCCCn1cnnc1SCc1nc2sc(C(C)=O)c(C)c2c(=O)[nH]1 | -17
CCC(c1nnnn1Cc1ccco1)N(Cc1cc2cc(OC)ccc2[nH]c1=O)C1CCCCC1 (stereo not drawn) | -6.37
Cc1cccc(NC(=O)C2CCN(C(=O)c3ccc(F)cc3)CC2)n1 | -0.274
O=C(NCc1cccs1)c1cc(-c2ccccc2)nn1CC1CC(c2cccc([N+](=O)[O-])c2)=NO1 (stereo not drawn) | -66.9
CCCOc1ccc(C2c3c(oc4ccccc4c3=O)C(=O)N2CCCN2CCOCC2)cc1 (stereo not drawn) | -6.76
O=C(COc1ccc(Br)cc1)N1CCN(c2ccc([N+](=O)[O-])c(N3CCCCC3)c2)CC1 | -14.1
COCCC(=O)N1CCC(Oc2ccc(C(=O)N3CCC(N(C)C)C3)cc2)CC1 (stereo not drawn) | 20.7
Cc1cccc(CN2CCN(C(c3ccccc3)c3ccc(Cl)cc3)CC2)c1.Cl (stereo not drawn) | 18.5
COc1ccc(CN2C(=O)c3oc4ccccc4c(=O)c3C2c2ccc(O)c(OC)c2)cc1 (stereo not drawn) | 4.88
N#Cc1nc(COc2ccccc2)oc1NCCCn1ccnc1 | -50
CC(C)COC(=O)C(C#N)c1nc2ccccc2nc1N1CCN(Cc2ccccc2)CC1 (stereo not drawn) | -12
NC(=O)NCCCC(=O)OCC(=O)c1ccc2ccccc2c1 | 13.4
O=C(NCCC(=O)N(CCc1ccccc1)Cc1ccccc1)c1ccccc1Cl | -72.9

Compound | hERG current change (%, negative = inhibition) at 10uM [%]
CC(C)CCC(CCN1CCOCC1)c1ccc2c(c1)OCO2.Cl (stereo not drawn) | -72.9
CCC1CCCCN1CCCNC(=O)C1CCCN(c2nn3c(=O)cc(C)nc3s2)C1 (stereo not drawn) | 12.2
CCCC(C)NC(=O)c1sc2nc3n(c(=O)c2c1C)CCC3 (stereo not drawn) | -6.29
O=[N+]([O-])c1ccc(N2CCN(Cc3ccc4c(c3)OCO4)CC2)nc1 | -54.4
Cc1ccc(S(=O)(=O)N(C)C)cc1NC(=O)c1ccncc1 | 4.33
N#Cc1nc(-c2ccc(OCc3ccccc3Cl)cc2)oc1NCCCn1ccnc1 | -13
CCN(CC)CCOC(=O)C(Cc1cccc2ccccc12)CC1CCCO1.O=C(O)C(=O)O (stereo not drawn) | -53.8
NC(=O)CC1C(=O)N(c2ccc(Cl)cc2)C(=S)N1NC(=O)c1cccc(F)c1 (stereo not drawn) | 15.3
COCC(C)NC(=O)CSc1nc2ccccc2n1CCc1ccccc1 (stereo not drawn) | -8.53
CCOc1ccc2[nH]c(=O)c(CN(CCO)C(=O)c3ccccc3F)cc2c1 | -0.495
CC(=O)c1ccc(NC(=O)CNCc2cccs2)cc1.O=C(O)C(=O)O | -0.848
CS(=O)(=O)N1CCN(c2ccc(NC(=O)CSc3ccc(Cl)cc3)cc2)CC1 | -0.247
O=C(COC(=O)CCNS(=O)(=O)c1ccccc1)Nc1ccc(OC(F)F)cc1 | -60.3
BrC(=C\c1ccccc1)/C=N/N1CCN(Cc2ccccc2)CC1 | 4.34
O=C(c1cccn2c(=O)c3cc(Cl)ccc3nc12)N1CCN(Cc2ccc3c(c2)OCO3)CC1 | -75.2
C#CCSc1cc(C(F)(F)F)nc(-c2ccccn2)n1 | -62.9
Cc1cc(NC(=O)Cn2nnc(-c3ccccc3NC(=O)c3ccccc3F)n2)no1 | 12.5
CC(=O)NNC(=O)CCn1c2c(c3ccccc31)CCCC2 | 9.01
Cc1ccc(N2C(=O)CC(N3CCc4ccccc43)C2=O)cc1Cl (stereo not drawn) | 15.6
COc1cc(C(CCN2CCCCC2)c2c(OC)cc(OC)c3c(-c4ccccc4)cc(=O)oc23)cc(OC)c1OC (stereo not drawn) | -67
COc1ccc(N(CC(=O)Nc2ccccc2C(=O)N2CCOCC2)S(=O)(=O)c2ccc(F)cc2)cc1 | -44.6
